Data: ChEMBL document CHEMBL3988442, “University of Dundee, Small-Polar-MMV Screening Library” (2021)
Screen size: about 48,000 compounds; about 13,000 (27%) showed an effect of 50% or more. This is one part of the list.

system: Wolbachia pipientis; experiment: Anti-Wolbachia Cell-Based Screen; assay type: functional; design: scale not given: in the data most compounds retested in dose-response had high values; settings: 5 µM

SMILES | Percent Effect [%]
COCc1nc(CNC(=O)C(C)n2ccnc2C(C)C)no1 (stereo not given) | -16.22
Cc1ccc(-c2nc(CNCC3CN(C)CCO3)co2)cc1 (stereo not given) | 108.3
CC[C@@]1(O)CCN(C(=O)c2ccc(-n3cnnc3)cc2)C[C@H]1O | 5.833
Cc1nn(C)c(N2CCOCC2)c1CNCc1ccnc(N(C)C)c1 | -0.1268
CCO[C@@H]1CCN(c2ccc(C)nn2)[C@@H]1Cc1cnn(C)c1 | 109.6
N#Cc1ccccc1N1CCCN(C(=O)CCc2nccs2)CC1 | 6.343
Cn1nc(C(=O)N2CCC(Oc3ccc(C#N)cn3)CC2)ccc1=O | 4.281
CCCS(=O)(=O)N1Cc2nccn2CC(CN(C)C)C1.O=C(O)C(F)(F)F (stereo not given) | -8.912
O=C(NCCCN1CCOCC1)c1ccnc(OCc2ccccc2)c1 | 13.78
CSCC1CCCN1CCc1ccncc1 (stereo not given) | 7.935
CC(=O)N1CCN(Cc2ccco2)CC2(CC(=O)N(C)C2)C1.O=C(O)C(F)(F)F (stereo not given) | 97.89
Cc1csc(N2CCCN(C(=O)c3c(C)oc(C)c3C)CC2)n1 | 12.08
O=C(N1CCCO1)[C@@]12CCO[C@@H]1CCN(Cc1cccs1)C2.O=C(O)C(F)(F)F | 96.37
Cc1ccc(C)c(NC(=O)c2n[nH]c(-n3cnnc3)n2)c1 | 8.614
O=C(NCc1cccnc1)C1CC(=O)N(CC2CC2)C1 (stereo not given) | 7.078
CN(C)c1ccc(C(=O)Nc2cnn(Cc3ccccn3)c2)cc1 | -12.03
COc1ccc(CN2C[C@@H](CN(C)C)[C@@H](CO)C2)c(Cl)c1OC | -2.231
c1ccc(COC2CCN(c3cncc(-n4cccn4)n3)CC2)cc1 | 1.342
CCC(=O)Nc1cc(Cl)ccc1C(=O)N(C)Cc1noc(CC)n1 | -2.438
COCc1c(C(=O)NC2CCCC2)nnn1-c1ccc(C)cc1 | -4.164
COc1ccc(CNC(C)c2ccc3[nH]c(=O)[nH]c3c2)cc1 (stereo not given) | 1.768
CCOc1ccccc1C(C(=O)O)N(C)Cc1nnc(C)o1 (stereo not given) | 103.2

SMILES | Percent Effect [%]
CCn1nccc1CNc1[nH]cnc2nc(C)nc1-2 | 100.2
Cn1cc(CCNC(=O)CCc2ccc3c(c2)OCO3)cn1 | -1.168
O=C1CC(C(=O)Nc2nnc(-c3ccoc3)[nH]2)c2ccccc2N1 (stereo not given) | -8.464
CCc1nc2n(n1)CC(NCc1cc3ccccc3o1)CC2 (stereo not given) | -28.44
CC(C)Cc1cc(NC(=O)c2cccnc2)n(C)n1 | 95.88
Cc1cnc(CN2CCCC2c2noc(C)n2)cn1 (stereo not given) | -5.918
CN(C)C(=O)C1CCCN1c1ccnc2ccsc12 (stereo not given) | -11.69
CN(C)c1nc2c(c(=O)[nH]1)CCN(C(=O)c1ccc(=O)[nH]c1)C2 | -0.009534
Cc1cc(CN(C)c2nc(-c3ccccn3)nc3c2CCNCC3)n[nH]1 | -2.668
Cn1c(CCNC(=O)C2CCCN(C3CCOCC3)C2)n[nH]c1=O (stereo not given) | -0.6939
Cc1nc(CN2CC[C@H]3[C@H]2CCN3c2nncs2)cs1.O=C(O)C(F)(F)F.O=C(O)C(F)(F)F | 10.04
CN(C)C(CNC(=O)c1nc(N2CCOCC2)ncc1Cl)c1ccco1 (stereo not given) | -7.125
Cc1ccoc1C(=O)N1CCC(n2cc(CO)nn2)CC1 | -7.426
Cn1ccc2ccc(C(=O)N3CCN(C(=O)N4CCOCC4)CC3)cc21 | 0.8109
OC1(Cn2ccc3ccncc32)CCN(Cc2ccccn2)CC1 | -11.69
COCc1nc(C(=O)NS(=O)(=O)c2ccc(C)c(C)c2)cs1 | -2.372
CN(Cc1cc2c(cc1OC(F)F)OCO2)Cc1nccn1C | -0.8901
CCN1CC2(CCN(Cc3nc(CSC)no3)CC2)CC1=O | -1.733
CN(C)c1cc(C(=O)NCC2(c3ccc(F)cc3)CC2)ccn1 | -8.141
O=C(c1cccc2cccnc12)N1CCCN(c2cccnn2)CC1 | 11.56
Cc1cc(N(C)Cc2ncc[nH]2)nc(-c2cccnc2)n1 | -8.057
O=C(O)C(F)(F)F.O=C(O)C(F)(F)F.O=C(c1ccncc1F)N1Cc2nc(CN3CCCCC3)oc2C1 | -18.26

SMILES | Percent Effect [%]
Cc1cnc(-c2nc(C3CCN(Cc4ccccc4O)CC3)no2)cn1 | 140.6
COc1ccc(C(=O)Nc2cccc(SC)c2)c(OC)n1 | 175.2
CN(C)S(=O)(=O)N1CCCC1c1cccc(-n2ccnc2)n1 (stereo not given) | 119.1
CN1CCC(CN2CCC3(CCCN(Cc4ccoc4)C3)C2=O)CC1.O=C(O)C(F)(F)F.O=C(O)C(F)(F)F (stereo not given) | 107.1
Cn1c(C(=O)N2CCOCC2)nc2c1CCN(c1ncccn1)C2 | -2.522
Cn1cc(C(=O)N[C@@H]2CN(Cc3ccoc3)[C@@H]3CCCO[C@@H]32)cn1 | 112.9
CCCN1CCC(Cc2nc(CN3CCN(C)CC3)no2)CC1 | -14.74
COc1ccsc1C(=O)Nc1cc(CN2CCOCC2)ccc1C | -3.737
COCc1ncc(-c2nccn2CCN(C)C)cn1 | 3.066
Cc1cnc(C(=O)NCC2Cc3ccccc3O2)cn1 (stereo not given) | -10.72
CN(C(=O)NCCCNc1ccccn1)C1CCS(=O)(=O)C1 (stereo not given) | -6.562
c1nc2onc(C3CC3)c2cc1-c1nnc(C2CC2)o1 | -6.537
COc1cc(C)cc(C(C(=O)O)N(C)Cc2ccncc2C)c1OC (stereo not given) | 4.518
COCCC(=O)N1CCC2(CCN(Cc3ccc(C)cc3)CC2)C1.O=C(O)C(F)(F)F | -24.32
COc1ccc(F)cc1CN1CCN(Cc2nccn2C)C(C)C1 (stereo not given) | -0.7274
CC(C)C(O)CNC(=O)CCCc1ccccn1 (stereo not given) | -2.211
CC(C)c1nccn1C1CCCN(C(=O)c2cc(C(N)=O)cs2)C1 (stereo not given) | 117.7
CC(C(=O)NCCc1ccc2c(c1)OCCO2)n1cncn1 (stereo not given) | 104.6
CN(C)S(=O)(=O)c1ccc(CN2CCCC2c2cccs2)o1 (stereo not given) | 169.9
O=C(c1cc[nH]n1)N1CCc2ccc(S(=O)(=O)N3CCOCC3)cc2C1 | 111.1
CC(C)N(C)Cc1nnc2n1CCCN(C(=O)c1ccco1)C2 | 10.89
